Here are results for 87 sequences from the supplement of paper PMC3334620.

The full ranking holds about 33,000 sequences; the median of “E-score (-0.5 to 0.5)” is about -0.013, and the highest 2% start at about 0.3. For the sample, the highest values were picked, then their nearest neighbours and some sequences at random.

The assay concerns the target T1, Msn1 (UniProt P22148).
T1 sequence: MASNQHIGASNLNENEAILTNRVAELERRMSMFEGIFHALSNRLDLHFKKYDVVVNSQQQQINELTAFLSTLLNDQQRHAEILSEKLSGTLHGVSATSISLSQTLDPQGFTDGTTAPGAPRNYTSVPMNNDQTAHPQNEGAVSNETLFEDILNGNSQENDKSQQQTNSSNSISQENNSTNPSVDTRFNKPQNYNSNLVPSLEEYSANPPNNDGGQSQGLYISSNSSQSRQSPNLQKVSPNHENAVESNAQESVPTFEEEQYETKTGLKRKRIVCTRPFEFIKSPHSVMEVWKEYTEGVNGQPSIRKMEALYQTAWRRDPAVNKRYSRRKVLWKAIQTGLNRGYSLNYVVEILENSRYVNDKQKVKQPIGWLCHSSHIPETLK
As to the kind of experiment: PBM E-score (8-mer binding enrichment) (E-score (-0.5 to 0.5)); higher = stronger / more preferred TF binding. The following applies: protein concentration: 200 nM; construct: GST-full length. The method, then:
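Universal 'all 10-mer' protein binding microarrays (Agilent AMADID 015681) probed with GST-tagged S. cerevisiae TFs (full-length or DBD) made by in vitro transcription/translation (PURExpress), about 100-200 nM. Bound TF was detected with fluorescent anti-GST. Each ungapped 8-mer (which stands for itself and its reverse complement) is scored by the PBM enrichment score (E-score), a modified Wilcoxon-Mann-Whitney statistic from -0.5 to +0.5, computed with the Universal PBM Analysis Suite. Scale: above 0.35 generally sequence-specific binding.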
In the case of ACGTTCAG, the “PBM E-score” value was -0.0415.

Regarding CTGGCAGC, the “PBM E-score” value was determined as -0.271.

In the case of ATTTCGGA, the “PBM E-score” value was 0.239.

For the sequence CACATGTA, the “PBM E-score” value was 0.121.

For AAATTAAT, the “PBM E-score” value is 0.199.

Consider CACGCCAC, for which the “PBM E-score” value is -0.127.

As for TTCCAAAA, the “PBM E-score” value is 0.192.

Turning to AAGCATTA, the “PBM E-score” value stood at -0.0789.

Take ACATGACA: the “PBM E-score” value turned out to be 0.297.

For the sequence GGTCGCAA, the “PBM E-score” value is -0.11.

In the case of ATATCACG, the “PBM E-score” value is -0.0452.

For the sequence CACATTGA, the “PBM E-score” value came out at 0.0276.

TATGACAA: the “PBM E-score” value came to 0.408.

Regarding GTCGCGAC, the “PBM E-score” value was determined as 0.349.

For AGGGGACG, the “PBM E-score” value is -0.0829.

For AGACATCC, the “PBM E-score” value turned out to be 0.328.

Take AAATTTAA: the “PBM E-score” value was 0.238.

In the case of ACCTTCTG, the “PBM E-score” value was -0.0438.

Consider AGGACTAG, for which the “PBM E-score” value is 0.273.

As for ATGTGCTC, the “PBM E-score” value is 0.0447.

For the sequence GAATTGTC, the “PBM E-score” value amounted to 0.392.

In the case of ACTTGTCC, the “PBM E-score” value was found to be 0.467.

Turning to CGGACCAC, the “PBM E-score” value is -0.0995.

For TCGGACAA, the “PBM E-score” value stood at 0.457.

Regarding CGGATGTA, the “PBM E-score” value was 0.0259.

As for AAAAATGA, the “PBM E-score” value is 0.143.

Consider ACATTCGT, for which the “PBM E-score” value was 0.0578.

As to ACCGAGAA, the “PBM E-score” value was 0.149.

AAATTTGG: the “PBM E-score” value is 0.104.

On to GCCTTTCC, for which the “PBM E-score” value was -0.0629.

Consider TATGTCAA, for which the “PBM E-score” value stood at 0.31.

Turning to CGCATGTA, the “PBM E-score” value is 0.0633.

On to TTACATAA, for which the “PBM E-score” value worked out at 0.0155.

Consider CTCGCCCC, for which the “PBM E-score” value is -0.302.

For the sequence AGCGTAGG, the “PBM E-score” value was -0.267.

In the case of ACAATACT, the “PBM E-score” value was 0.325.

On to CATAAAGC, for which the “PBM E-score” value is -0.057.

As to CTTACTGC, the “PBM E-score” value was -0.143.

On to AAGTGTCC, for which the “PBM E-score” value is 0.366.

As for AAGGGGAC, the “PBM E-score” value is 0.101.

With ATCTTTGG, the “PBM E-score” value turned out to be -0.0763.

Consider CGTTTGTA, for which the “PBM E-score” value is 0.189.

Turning to GTCCGGAA, the “PBM E-score” value turned out to be 0.368.

Consider GCAGACCA, for which the “PBM E-score” value is -0.0683.

For AGTGTCCG, the “PBM E-score” value is 0.179.

Regarding ACTGGACC, the “PBM E-score” value was -0.137.

As for CAATGTCC, the “PBM E-score” value is 0.47.

As to GGCGGACA, the “PBM E-score” value was 0.273.

Consider AGTACATC, for which the “PBM E-score” value is 0.131.

CACCCCGC: the “PBM E-score” value is -0.0608.

With CACCCTAA, the “PBM E-score” value turned out to be -0.141.

Take AGTGTCTC: the “PBM E-score” value was determined as 0.0356.

In the case of AACAAAAC, the “PBM E-score” value amounted to 0.199.

As for AGGTCCGG, the “PBM E-score” value was 0.041.

Take CACTTGTC: the “PBM E-score” value was 0.408.

As for ACACACCA, the “PBM E-score” value came to 0.183.

Turning to AATAAAGT, the “PBM E-score” value is 0.209.

As to ACAAAGGC, the “PBM E-score” value was 0.098.

Take GTAGACGA: the “PBM E-score” value is 0.115.

With ATATTGTC, the “PBM E-score” value turned out to be 0.427.

AAGGTACA: the “PBM E-score” value is 0.166.

CTGTCACA: the “PBM E-score” value is 0.0788.

Turning to CGTAGCAC, the “PBM E-score” value was -0.0105.

Consider GGACCGGA, for which the “PBM E-score” value was 0.113.

With ATATGACC, the “PBM E-score” value was -0.0751.

As for ACCGGTAA, the “PBM E-score” value was -0.0138.

For the sequence GATGGAGC, the “PBM E-score” value came to -0.185.

GCATCACA: the “PBM E-score” value came out at -0.0397.

As to ACATATGC, the “PBM E-score” value is -0.0219.

Take CGACATCA: the “PBM E-score” value is 0.125.

On to ACCATAAA, for which the “PBM E-score” value is 0.173.

On to ACGTCCGC, for which the “PBM E-score” value was 0.14.

Consider AGGGGGCG, for which the “PBM E-score” value was -0.416.

For GACAAAAA, the “PBM E-score” value came out at 0.466.

With AATCTTGG, the “PBM E-score” value was 0.0184.

In the case of CTCTGAGA, the “PBM E-score” value was -0.0856.

For the sequence AGTCTAAA, the “PBM E-score” value is 0.0711.

For AGCTCACC, the “PBM E-score” value is -0.141.

As for AAGTACAT, the “PBM E-score” value worked out at 0.356.

For AGGGACCT, the “PBM E-score” value turned out to be -0.0323.

With ATCACGAC, the “PBM E-score” value is 0.117.

For GACGGACA, the “PBM E-score” value was determined as 0.386.

Regarding AGACACGA, the “PBM E-score” value came to 0.158.

As for AACGGGTC, the “PBM E-score” value came to -0.155.

Consider GGAATAAA, for which the “PBM E-score” value was 0.119.

Consider GAGGGCCA, for which the “PBM E-score” value is -0.104.

Regarding ATTTTGAA, the “PBM E-score” value is 0.126.
